Results published in PubChem BioAssay.
Calls of active or inactive are those of the source.

Columns and labels:
[1] = tested on: Plasmodium falciparum Sir2 (PF13_0152, Sir2A); test: Plasmodium falciparum Sir2A binding compounds – biochemical, small-molecule microarray, 635 nm fluorescence, primary screen (AID 1098); details: fluorescence 635 nm, higher = more signal;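 note: score merges spot fluorescence intensity with its signal-to-noise ratio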
[2] = probe aDKK1 binding to arrayed compounds – biochemical, biotinylated probe, 635/667 nm fluorescence, primary screen (AID 1099); details: small-molecule microarray, higher = more signal;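 note: score merges 667nm spot fluorescence with signal to noise across triplicate slides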
[3] = probe aCHRDL2 binding to arrayed compounds – biochemical, biotinylated probe, 635/667 nm fluorescence, primary screen (AID 1100); details: small-molecule microarray, higher = more signal
[4] = change in splice reporter luminescence, either direction, cell-based, HEK293, spliceosome inhibition project, primary screen (AID 1101); details: HEK293 splicing luciferase reporter, 24 h, higher = more signal, called active from +8 up or from −8 down;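 note: HEK293 cells carrying a splicing-competent luciferase reporter gene; test concentration not given here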
[5] = biological target: Fibroblast growth factor 10 (Homo sapiens) (UniProt O15520); test: compounds binding fibroblast growth factor 10 – biochemical, small-molecule microarray, 635 nm fluorescence, primary screen (AID 1102); details: FGF10 binding, fluorescence 635 nm, higher = more signal
Fibroblast growth factor 10 (Homo sapiens), sequence (O15520 whole entry, looked up): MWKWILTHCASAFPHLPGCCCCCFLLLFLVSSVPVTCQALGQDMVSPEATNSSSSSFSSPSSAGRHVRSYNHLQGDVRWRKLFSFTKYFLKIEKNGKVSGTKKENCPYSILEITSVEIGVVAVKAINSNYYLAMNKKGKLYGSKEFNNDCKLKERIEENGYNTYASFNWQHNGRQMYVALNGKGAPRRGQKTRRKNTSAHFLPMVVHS

[6] = tested on: glycogen synthase kinase-3 (GSK3A per assay name; protocol says GSK3B); test: compounds binding glycogen synthase kinase-3 – biochemical, small-molecule microarray, 635 nm fluorescence, GSK3A, primary screen (AID 1103); details: fluorescence 635 nm, higher = more signal; note: the record names both GSK3A and GSK3B
[7] = biological target: Epidermal growth factor receptor (Homo sapiens) (UniProt P00533); test: compounds binding epidermal growth factor receptor – biochemical, small-molecule microarray, 635 nm fluorescence, primary screen (AID 1104); details: EGFR binding, higher = more signal;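 note: score merges 667 nm emission intensity with spot signal to noise over triplicate slides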
Epidermal growth factor receptor (Homo sapiens), sequence (P00533 whole entry, looked up): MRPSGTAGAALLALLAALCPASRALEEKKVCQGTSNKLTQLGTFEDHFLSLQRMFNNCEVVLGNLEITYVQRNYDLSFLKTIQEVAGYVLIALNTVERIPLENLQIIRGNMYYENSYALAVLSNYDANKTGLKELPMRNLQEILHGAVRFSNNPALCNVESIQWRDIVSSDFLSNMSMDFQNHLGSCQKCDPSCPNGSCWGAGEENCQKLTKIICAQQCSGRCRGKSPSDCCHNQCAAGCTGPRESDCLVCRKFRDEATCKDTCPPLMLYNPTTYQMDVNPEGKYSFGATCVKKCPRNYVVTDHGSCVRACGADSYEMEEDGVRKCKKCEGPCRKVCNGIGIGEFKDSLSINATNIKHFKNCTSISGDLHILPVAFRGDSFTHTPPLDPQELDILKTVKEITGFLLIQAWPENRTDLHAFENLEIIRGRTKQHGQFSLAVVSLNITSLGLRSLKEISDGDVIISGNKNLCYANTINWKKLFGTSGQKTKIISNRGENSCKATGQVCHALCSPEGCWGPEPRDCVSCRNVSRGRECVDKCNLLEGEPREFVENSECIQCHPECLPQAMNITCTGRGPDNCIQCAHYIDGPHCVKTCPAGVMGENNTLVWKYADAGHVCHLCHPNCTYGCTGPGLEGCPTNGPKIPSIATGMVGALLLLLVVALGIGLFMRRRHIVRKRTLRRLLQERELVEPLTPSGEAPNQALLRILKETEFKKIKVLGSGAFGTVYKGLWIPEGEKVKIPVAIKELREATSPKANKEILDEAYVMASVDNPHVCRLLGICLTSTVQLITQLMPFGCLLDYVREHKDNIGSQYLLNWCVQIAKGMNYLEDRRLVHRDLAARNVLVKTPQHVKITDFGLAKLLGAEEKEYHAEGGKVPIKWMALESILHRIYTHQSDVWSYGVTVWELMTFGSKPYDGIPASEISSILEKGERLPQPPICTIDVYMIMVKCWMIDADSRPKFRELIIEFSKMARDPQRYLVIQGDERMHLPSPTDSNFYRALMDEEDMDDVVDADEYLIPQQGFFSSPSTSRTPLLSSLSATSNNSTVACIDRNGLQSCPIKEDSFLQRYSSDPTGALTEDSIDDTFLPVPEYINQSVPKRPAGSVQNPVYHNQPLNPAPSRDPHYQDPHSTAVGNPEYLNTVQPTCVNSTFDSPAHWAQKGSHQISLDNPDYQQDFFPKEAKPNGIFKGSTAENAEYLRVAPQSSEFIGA

[8] = biological target: Follistatin-related protein 3 (Homo sapiens) (UniProt O95633); test: compounds binding follistatin-related protein 3 – biochemical, small-molecule microarray, 635 nm fluorescence, primary screen (AID 1105); details: FSTL3 binding, higher = more signal;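 note: score merges emission near 667 nm and signal to noise per printed spot across three slides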
Follistatin-related protein 3 (Homo sapiens), sequence (O95633 whole entry, looked up): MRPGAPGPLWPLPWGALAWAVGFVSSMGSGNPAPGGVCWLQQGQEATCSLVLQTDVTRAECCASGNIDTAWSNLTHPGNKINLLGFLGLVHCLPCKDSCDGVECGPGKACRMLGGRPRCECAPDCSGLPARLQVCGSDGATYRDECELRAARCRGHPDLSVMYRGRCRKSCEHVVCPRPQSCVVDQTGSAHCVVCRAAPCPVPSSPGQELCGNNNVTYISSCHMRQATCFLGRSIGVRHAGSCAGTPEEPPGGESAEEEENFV

[9] = biological target: Dickkopf-related protein 1 (Homo sapiens) (UniProt O94907); test: small molecules binding DKK1 protein – biochemical, small-molecule microarray, 635 nm fluorescence scan, primary screen (AID 1106); details: higher = more signal;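 note: score merges emission near 667 nm with signal to noise over three replicate slides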
Dickkopf-related protein 1 (Homo sapiens), sequence (O94907 whole entry, looked up): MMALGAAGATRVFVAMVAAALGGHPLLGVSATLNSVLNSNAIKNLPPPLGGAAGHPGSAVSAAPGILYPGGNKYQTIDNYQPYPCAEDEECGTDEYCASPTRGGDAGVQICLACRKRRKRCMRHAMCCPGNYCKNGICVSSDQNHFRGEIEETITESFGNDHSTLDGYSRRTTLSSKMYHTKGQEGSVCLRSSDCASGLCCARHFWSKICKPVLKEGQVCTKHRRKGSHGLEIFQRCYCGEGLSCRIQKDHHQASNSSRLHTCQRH

[10] = tested on: Inhibin beta A chain (activin A); test: small molecules binding activin A – biochemical, small-molecule microarray, 635 nm fluorescence scan, primary screen (AID 1107); details: INHBA, higher = more signal;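 note: mouse activin A protein probed at 4.33 µg/mL on printed slides; score merges bound-protein fluorescence near 667 nm with spot signal-to-noise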
[11] = tested on: Human papillomavirus type 1a protein E7 (residues 44-93); test: small molecules binding HPV E7 44-93 – biochemical, small-molecule microarray, residues 44-93, 635 nm fluorescence, primary screen (AID 1108); details: fluorescence 635 nm, higher = more signal;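 note: E7 fragment applied at 1 µg/mL in TBST for 1 h at 4 C; score combines spot fluorescence with its signal to noise ratio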
[12] = hepatitis C replication reporter changes, two-sided – Huh7 cells, luciferase reporter, HCV replication inhibitor project, primary screen (AID 1109); details: Huh7 HCV replicon luciferase reporter, 48 h; higher = more signal;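 note: huh7 hepatoma cells harbouring a luciferase neomycin HCV replicon reporter; luciferase luminescence as measure of HCV replicon replication; test concentration not given here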
[13] = biological target: Left-right determination factor 2 (Homo sapiens) (UniProt O00292); test: small molecules binding LEFTY2 protein – biochemical, small-molecule microarray, 635 nm fluorescence scan, primary screen (AID 1110); details: higher = more signal
Left-right determination factor 2 (Homo sapiens), sequence (O00292 whole entry, looked up): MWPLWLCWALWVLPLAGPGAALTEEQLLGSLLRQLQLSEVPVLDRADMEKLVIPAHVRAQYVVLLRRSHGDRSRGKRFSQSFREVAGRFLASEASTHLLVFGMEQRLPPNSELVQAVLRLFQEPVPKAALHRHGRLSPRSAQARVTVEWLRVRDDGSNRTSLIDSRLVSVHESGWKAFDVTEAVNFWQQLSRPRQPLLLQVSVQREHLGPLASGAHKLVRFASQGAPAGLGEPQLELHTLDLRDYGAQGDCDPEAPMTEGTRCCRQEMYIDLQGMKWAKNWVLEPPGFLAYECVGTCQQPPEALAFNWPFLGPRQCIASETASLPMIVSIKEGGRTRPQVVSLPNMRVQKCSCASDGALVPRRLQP

[14] = biological target: Calmodulin-1 (Homo sapiens) (UniProt P0DP23); test: small molecules binding calmodulin-1 with EGTA – biochemical, small-molecule microarray, Cy5-labelled CALM1, profiling panel (AID 1111); details: Cy5-CALM1 binding fluorescence, higher = more signal;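 note: labelled calmodulin applied in Tris saline Tween buffer holding calcium plus EGTA and DTT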
[15] = biological target: Calmodulin-1 (Homo sapiens) (UniProt P0DP23); test: small molecules binding Ca-loaded calmodulin-1 – biochemical, small-molecule microarray, Cy5-labelled CALM1, plus calcium, artefact control for SMM control-protein annotation, profiling panel (AID 1112); details: Cy5-CALM1 binding fluorescence, higher = more signal;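 note: score merges spot fluorescence with signal to noise from triplicate slides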
[16] = probe aWnt5a binding to arrayed compounds – biochemical, biotinylated probe, 635/667 nm fluorescence, primary screen (AID 1113); details: small-molecule microarray, higher = more signal;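 note: score merges 667 nm fluorescence intensity with signal-to-noise per printed feature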
[17] = probe aShh binding to arrayed compounds – biochemical, biotinylated probe, 635/667 nm fluorescence, primary screen (AID 1114); details: small-molecule microarray, higher = more signal;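 note: probe is biotin-labelled aShh protein from a stem cell growth factor screen; measures binding of labelled protein to compounds printed on the slide; score merges feature fluorescence at 667 nm with signal-to-noise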
[18] = probe aNog binding to arrayed compounds – biochemical, biotinylated probe, 635/667 nm fluorescence, primary screen (AID 1115); details: small-molecule microarray, higher = more signal;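 note: probe is biotinylated aNog protein used at 0.15 µg/mL for 1 h at 4 C; z-score combines 667 nm fluorescence of each spot with its signal to noise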
[19] = biological target: Torsin-1A-interacting protein 1 (Homo sapiens) (UniProt Q5JTV8); test: compound microarray binding of lysate hLAP1 – cell lysate, small-molecule microarray, COS7 lysate, 635/667 nm fluorescence, primary screen (AID 1116); details: 635 nm fluorescence, higher = more signal
Torsin-1A-interacting protein 1 (Homo sapiens), sequence (Q5JTV8 whole entry, looked up): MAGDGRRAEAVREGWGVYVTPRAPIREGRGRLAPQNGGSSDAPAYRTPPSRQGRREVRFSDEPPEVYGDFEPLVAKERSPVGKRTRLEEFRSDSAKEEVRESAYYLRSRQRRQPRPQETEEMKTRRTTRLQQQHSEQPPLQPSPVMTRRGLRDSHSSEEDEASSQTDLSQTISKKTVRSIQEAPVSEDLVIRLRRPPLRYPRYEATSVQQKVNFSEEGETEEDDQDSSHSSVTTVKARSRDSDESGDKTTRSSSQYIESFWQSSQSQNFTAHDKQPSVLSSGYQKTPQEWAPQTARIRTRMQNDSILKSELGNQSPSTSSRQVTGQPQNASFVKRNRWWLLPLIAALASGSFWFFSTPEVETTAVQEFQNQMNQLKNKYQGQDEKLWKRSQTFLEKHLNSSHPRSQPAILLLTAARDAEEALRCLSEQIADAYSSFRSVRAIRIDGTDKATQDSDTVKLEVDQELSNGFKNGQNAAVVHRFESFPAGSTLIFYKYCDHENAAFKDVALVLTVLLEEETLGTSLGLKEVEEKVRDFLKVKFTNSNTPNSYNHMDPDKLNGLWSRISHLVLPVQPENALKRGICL

[20] = biological target: Alpha-bungarotoxin (Bungarus multicinctus) (UniProt P60615); test: compounds binding labelled alpha-BTX control protein – biochemical, small-molecule microarray, Alexa647 label, 635/667 nm fluorescence, artefact control for SMM control protein annotation, profiling panel (AID 1117); details: alpha-BTX-A647 binding fluorescence, higher = more signal
Alpha-bungarotoxin (Bungarus multicinctus), sequence (P60615 whole entry, looked up): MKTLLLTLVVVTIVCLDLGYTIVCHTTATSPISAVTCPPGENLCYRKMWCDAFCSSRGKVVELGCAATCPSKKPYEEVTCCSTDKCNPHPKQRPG

| Structure (SMILES) | composite z-score [1] | composite z-score [2] | composite z-score [3] | z-score [4] | composite z-score [5] | composite z-score [6] | composite z-score [7] | composite z-score [8] | composite z-score [9] | composite z-score [10] | composite z-score [11] | z-score [12] | composite z-score [13] | composite z-score [14] | composite z-score [15] | composite z-score [16] | composite z-score [17] | composite z-score [18] | composite z-score [19] | composite z-score [20] |
| --- | --- | --- | --- | --- | --- | --- | --- | --- | --- | --- | --- | --- | --- | --- | --- | --- | --- | --- | --- | --- |
| CCN(CC)c1ccc(N2CC=CC34O[C@@H]5C=CCCOC(=O)C5[C@H]3C(=O)N(C(C)CO)[C@@H]4C2=O)cc1 (stereo not given in full) | 1.85 | -0.24 | 0.477 | -0.0428 (inactive) | 0.0925 | 0.519 | -0.79 | -0.157 | -0.0888 | 1.42 | 0.274 | -1.19 | -0.331 | -0.521 | -1.08 | -0.0758 | 0.194 | 0.156 | 0.391 | -0.973 |
| CC(C)=CCCC(C)=CC(O)C1C=CC2C(=O)NC(=O)C2N1Nc1ccc(Cl)cc1Cl (stereo not given) | 0.44 | 0.34 | 0.992 | 1.22 (inactive) | 0.499 | 0.0742 | 0.542 | 1.1 | 0.153 | 1.44 | 1.36 | -0.922 | 0.41 | 1.69 | 0.254 | -0.0327 | 0.14 | 1.5 | 1.17 | 0.451 |
| COC(=O)[C@@]1(Cc2ccc(OC)cc2)[C@H]2c3cc(C(=O)N4CCCC4)n(Cc4ccc(Cl)c(C(F)(F)F)c4)c3C[C@H]2CN1C(=O)c1ccccc1 | 1.38 | 1.62 | 1.23 | -0.75 (inactive) | 0.927 | 1.27 | -0.02 | 1.36 | -0.428 | 0.822 | 1.47 | -2 | 0.0524 | 2.74 | 1.35 | 0.207 | 0.165 | 2.07 | 1.98 | 1.62 |
| C=C(CCCC)C(=O)CC[C@H](OC(=O)c1ccccc1-c1ccccc1C(=O)O)c1ccc(OCCO)cc1 | 1.25 | -0.253 | -0.403 | 1.02 (inactive) | 0.569 | 0.107 | 0.12 | 0.0258 | 0.248 | 1.09 | 1.34 | -2.05 | 0.849 | 0.945 | -0.898 | -0.119 | -0.154 | -0.495 | 0.479 | 1.02 |
| COCCOC(=O)N1C(=O)[C@@]2(c3ccccc31)[C@H](c1ccc(O)cc1)N1[C@H](c3ccccc3)[C@H](c3ccccc3)OC(=O)[C@H]1[C@@H]2C(=O)N1CCCCCCC1 | 1.81 | 2.94 | 1.68 | -0.682 (inactive) | 1.39 | 1.37 | 1.76 | 1.69 | 2.31 | 1.96 | 1.34 | -2.23 | 1.51 | 2.52 | 1.34 | 0.65 | 3.03 | 3.42 | 4.5 | 3.04 |
